This is an account of results in PubChem BioAssay (NCI).

Some test systems named below: NCI-H23 lung; NCI-H226 lung; NCI-H322M lung; HOP-62 NSCLC; NCI-H460 lung; HOP-92 NSCLC; NCI-H522 lung; A549/ATCC NSCLC; 786-0 renal; COLO 205 colon; DU-145 prostate; K-562 leukemia; MALME-3M melanoma; MDA-MB-231 breast; RXF 393 renal; SF-268 CNS; SF-295 CNS; SF-539 CNS; UACC-257 melanoma; M14 melanoma.
Common to all, as to test: NCI-60 one-dose screen, 48 h (100 = growth as untreated, 0 = no growth, -100 = all killed)
Common to all, as to details: 10 µM unless noted

The panel holds about 83,000 compounds, 20% with a hit somewhere; the sample as a whole holds those more often.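 Note: values are percent growth. 100 is the growth of untreated cells, values between 100 and 0 indicate rising inhibition; between -100 and 0 indicates cell death.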 Unmarked numbers belong to inactive results. Activity calls are given as the source filed them. Rule for the calls: active = growth percent below 10; inactive = the rest.

Regarding `Cc1cc(N2CCCC2)nc(N(CCCNc2ccnc3cc(Cl)ccc23)Cc2ccccn2)n1`, the growth was 59% in the assay on NCI-H23 lung; 79.8% in the assay on NCI-H226 lung; 57.1% in the assay on NCI-H322M lung; 55.6% in the assay with HOP-62 NSCLC; 35.6% with NCI-H460 lung; 17.4% in the assay with HOP-92 NSCLC. In addition, the growth with NCI-H522 lung was 47.3%; with A549/ATCC NSCLC, 62%; with 786-0 renal, 53.3%; with COLO 205 colon, 39.1%; in the assay on DU-145 prostate, 62.7%; in the assay with K-562 leukemia, 11.3%. In addition, the growth in the assay on MALME-3M melanoma was 39.4%; in the assay on MDA-MB-231 breast it was 45.2%; in the assay with RXF 393 renal, 25.8%; in the assay with SF-268 CNS, 62.5%; in the assay on SF-295 CNS, 66%; in the assay with SF-539 CNS, 9.89% (active). The growth with UACC-257 melanoma was 49.4%; with M14 melanoma, -15.9% (active).
As to `CCCCCCCNC(=O)CCCNc1ncnc2c1ncn2-c1cccc(C(C)O)c1` (centres undefined), the growth in the assay with NCI-H23 lung was 90.7%; in the assay on NCI-H226 lung, 79.3%; in the assay on NCI-H322M lung it was 108%; in the assay with HOP-62 NSCLC, 95.9%; in the assay on NCI-H460 lung, 99.8%; in the assay on HOP-92 NSCLC, 96.6%. For the same molecule, the growth with NCI-H522 lung was 80.9%; in the assay with A549/ATCC NSCLC, 94.5%; in the assay with 786-0 renal it was 97.3%; with COLO 205 colon, 92.9%; with DU-145 prostate, 94.4%; with K-562 leukemia, 41.6%. Further, the growth was 84.8% with MALME-3M melanoma; 89.9% with RXF 393 renal; 83.8% with SF-268 CNS; 93.6% in the assay on SF-295 CNS; 94.1% with SF-539 CNS; 121% in the assay with UACC-257 melanoma. In the assay with M14 melanoma, the growth is 89.3%.
As to `COc1ccc(-c2nnc(COc3ccc(Cl)cc3Cl)o2)cc1OC`, the growth in the assay on NCI-H23 lung was 56.3%; in the assay with NCI-H226 lung it was 32.8%; in the assay on NCI-H322M lung it was 16.8%; in the assay on HOP-62 NSCLC, -1.03% (active); in the assay with NCI-H460 lung, -4.77% (active); in the assay on HOP-92 NSCLC it was -32.4% (active). The growth was 19.4% with NCI-H522 lung; 9.7% (active) in the assay with A549/ATCC NSCLC; -70.8% (active) with 786-0 renal; 58.5% in the assay on COLO 205 colon; 22.6% with DU-145 prostate; 65.1% in the assay on K-562 leukemia. The growth was -1.79% (active) with MALME-3M melanoma; -56.7% (active) in the assay with RXF 393 renal; 45.7% in the assay with SF-268 CNS; 23.5% with SF-295 CNS; 83.6% with SF-539 CNS; 37.7% in the assay with UACC-257 melanoma. The growth in the assay with M14 melanoma is 45%.
Turning to `COC1=C(C)C(=O)c2c(c(CCCl)c3n2CCC3O)C1=O` (centres undefined), the growth was -16.8% (active) with NCI-H23 lung; -30.8% (active) in the assay on NCI-H226 lung; -4.2% (active) in the assay with NCI-H322M lung; -11.2% (active) in the assay on HOP-62 NSCLC; 4.7% (active) in the assay with NCI-H460 lung; 103% in the assay on HOP-92 NSCLC. The growth is -46.1% (active) with NCI-H522 lung; 4.42% (active) with A549/ATCC NSCLC; -21% (active) in the assay on 786-0 renal; -59.2% (active) with COLO 205 colon; 1.19% (active) with DU-145 prostate; 22% with K-562 leukemia. Further, the growth was -55.7% (active) in the assay on MALME-3M melanoma; -53.7% (active) with RXF 393 renal; 9.6% (active) in the assay with SF-268 CNS; -12% (active) in the assay on SF-295 CNS; -28.8% (active) with SF-539 CNS; -44.8% (active) in the assay with UACC-257 melanoma. Moreover, in the assay on M14 melanoma, the growth is -14.3% (active).
As for `CCOC(=O)CCN(C(=O)Nc1ccccc1)C1CCCCC1`, the growth in the assay with NCI-H23 lung was 102%; with NCI-H226 lung, 115%; in the assay on NCI-H322M lung, 110%; in the assay with HOP-62 NSCLC, 86.8%; with NCI-H460 lung, 102%; with HOP-92 NSCLC, 111%. Further, the growth was 99.2% in the assay on NCI-H522 lung; 132% in the assay on A549/ATCC NSCLC; 91.5% with 786-0 renal; 139% with COLO 205 colon; 100% with DU-145 prostate; 132% in the assay with K-562 leukemia. In addition, the growth in the assay on MALME-3M melanoma was 113%; in the assay with MDA-MB-231 breast it was 110%; in the assay on RXF 393 renal it was 177%; in the assay on SF-268 CNS, 104%; in the assay on SF-295 CNS, 108%; in the assay on SF-539 CNS it was 98.9%. Also, the growth in the assay with UACC-257 melanoma was 119%; in the assay with M14 melanoma, 108%.
`CC(=O)OC[C@H]1OC(Sc2sc(C(=O)c3ccc(C)cc3)c(N)c2-c2nc3ccccc3s2)[C@H](OC(C)=O)[C@@H](OC(C)=O)[C@@H]1OC(C)=O` (some centres undefined): the growth in the assay on NCI-H23 lung is 56.1%; with NCI-H226 lung it was 30.3%; with NCI-H322M lung, 81.3%; with HOP-62 NSCLC it was 61.5%; in the assay with NCI-H460 lung, 43.7%; in the assay with HOP-92 NSCLC it was 58.8%. The growth in the assay with NCI-H522 lung is 82.1%; in the assay on A549/ATCC NSCLC, 81.9%; with 786-0 renal, 47.4%; with DU-145 prostate, 42.1%; in the assay on K-562 leukemia, 68.4%; in the assay with MALME-3M melanoma it was 43.9%. The growth is 30% with MDA-MB-231 breast; 53.5% in the assay on RXF 393 renal; 71% in the assay on SF-268 CNS; 73.6% with SF-295 CNS; 28.2% in the assay on SF-539 CNS; 79.3% with UACC-257 melanoma. In the assay with M14 melanoma, the growth was 65.7%.
As to `CCC(C)(c1cc(C(C)(C)C)c(O)c(C(C)(C)C)c1)c1cc(C(C)(C)C)c(O)c(C(C)(C)C)c1`, the growth in the assay with NCI-H23 lung is 96.2%; in the assay with NCI-H226 lung, 100%; in the assay on NCI-H322M lung it was 98%; in the assay with HOP-62 NSCLC, 92.4%; in the assay with NCI-H460 lung, 106%; in the assay with HOP-92 NSCLC, 92.9%. The growth in the assay with NCI-H522 lung is 86.4%; in the assay on A549/ATCC NSCLC it was 93.5%; in the assay on 786-0 renal it was 99.2%; in the assay with COLO 205 colon, 107%; in the assay on DU-145 prostate, 101%; in the assay with K-562 leukemia, 91.4%. The growth was 94% in the assay on MALME-3M melanoma; 104% in the assay with RXF 393 renal; 95.4% in the assay on SF-268 CNS; 96.6% in the assay with SF-295 CNS; 105% in the assay with SF-539 CNS; 94.8% in the assay on UACC-257 melanoma. In addition, the growth in the assay on M14 melanoma was 98.5%.
On to `C=C(C)[C@@H]1CC[C@]2(N=C=O)CC[C@]3(C)[C@H](CC[C@@H]4[C@@]5(C)Cc6c([nH]c7ccccc67)C(C)(C)[C@@H]5CC[C@]43C)[C@@H]12`, for which the growth in the assay with NCI-H23 lung is 98%; with NCI-H226 lung it was 90.5%; in the assay on NCI-H322M lung, 88.4%; in the assay with HOP-62 NSCLC it was 89%; in the assay on NCI-H460 lung, 39.5%; with HOP-92 NSCLC, 66.2%. Moreover, the growth in the assay on NCI-H522 lung was 53.4%; with A549/ATCC NSCLC, 73.5%; in the assay with 786-0 renal, 66.7%; with DU-145 prostate, 63.2%; with K-562 leukemia it was 3.74% (active); with MALME-3M melanoma, 101%. Besides, the growth is 68.4% in the assay with MDA-MB-231 breast; 81.6% in the assay with RXF 393 renal; 80.7% in the assay with SF-268 CNS; 111% in the assay on SF-295 CNS; 89.3% in the assay with SF-539 CNS; 109% in the assay on UACC-257 melanoma. In addition, the growth in the assay with M14 melanoma was 70.5%.
